# Calls of active or inactive are those of the source. Where a call stands in place of a potency, no number is given. The call rests on the fitted dose curve; in most records, active means well fitted activation curve with a large enough effect in the repeat runs; inconclusive means weak or mixed curves; inactive means flat fitted curve, though single readings scatter.
# Target: KiSS-1 receptor (Homo sapiens) (UniProt Q969F8)
# Assay: Human kisspeptin (KISS1R) small molecule agonists, calcium flux assay in KISS1R-HEK293 cells (AID 1920064)
# Conditions: KISS1R-HEK293, calcium flux fluorescence, agonist; series mostly up to 76.8 µM
# Source text: National Center for Advancing Translational Sciences [NCATS]
# Division of Preclinical Innovation [DPI]
# U.S. Environmental Protection Agency [EPA]
# National Institutes of Environmental Health Sciences [NIEHS]
# National Toxicology Program [NTP]
# U.S. Food and Drug Administration [FDA]
# Kisspeptin and its receptor KISS1R play key roles in mammalian reproduction due to their involvement in the onset of puberty and control of the hypothalamic-pituitary-gonadal axis such as regulates GnRH release from the hypothalamus. The kisspeptin/KISS1R system also plays a direct role in peripheral organs (including the ovary, testis, uterus, and placenta) and is implicated in reproductive diseases such as miscarriage and polycystic ovary syndrome (PCOS). Abnormal KISS1R activity is associated with abnormal puberty, infertility, endometriosis, and hormone-dependent tumors. The KISS1 receptor (KISS1R, also called GPR54), a G-protein-coupled receptor (GPCR), acts (through phospholipase C) to increase intracellular inositol trisphosphate and then release intracellular calcium stores. Cell-based KISS1R-HEK293 assay is using HEK293 cells that have been genetically engineered to express the human KISS1R, which activity can be measured by calcium signaling. A compound/drug can activate (agonist) KISS1R that can be monitored by levels of intracellular calcium.
# KISS1R-HEK293 cells developed by Codex Corp contain human KISS1R gene, which was stably integrated into HEK 293 cells. The compound activation can be detected by fluorescence intensity via calcium flux assay. This cell line has been used to screen the Tox21 10K compound library to identify agonists of KISS1R.
# KISS1R-Hek293 cells were dispensed at 1500 cells/4uL/well in 1536-well black wall/clear bottom plates using a multidrop dispenser. After the assay plates were incubated at a 37 C/5% CO2 incubator for 18 hours, 4 microL of Calcium Dye Solution was added to each well. The plates were incubated at 37 C for 1 hour. And then 23 nL of compounds dissolved in DMSO, positive controls, or DMSO only was transferred to the assay plate by a pin tool station. The fluorescence intensity in the plates was measured using FDSS 7000EX kinetic plate reader with a filter set of Ex/Em=480/540 for 3 min at 1 sec intervals. Each test compound was measured at 15 concentrations and in triplicates.
# KiSS-1 receptor (Homo sapiens), sequence (Q969F8 whole entry, looked up): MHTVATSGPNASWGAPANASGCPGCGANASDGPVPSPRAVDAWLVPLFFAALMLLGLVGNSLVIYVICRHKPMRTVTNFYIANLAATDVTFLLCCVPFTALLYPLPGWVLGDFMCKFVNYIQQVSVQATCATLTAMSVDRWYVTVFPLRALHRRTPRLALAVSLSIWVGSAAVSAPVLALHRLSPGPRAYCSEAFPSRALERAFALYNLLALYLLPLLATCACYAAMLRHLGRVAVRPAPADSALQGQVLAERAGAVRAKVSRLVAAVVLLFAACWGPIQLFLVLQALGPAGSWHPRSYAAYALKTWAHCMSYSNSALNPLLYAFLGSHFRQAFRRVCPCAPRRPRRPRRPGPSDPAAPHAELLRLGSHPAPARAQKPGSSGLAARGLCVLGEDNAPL
row,Compound,Potency
1,COP(=S)(OC)SCN1C(=O)c2ccccc2C1=O,inactive
2,COC(C)(C)CCCC(C)C/C=C/C(C)=C/C(=O)OC(C)C (stereo not given),inactive
3,Cc1cccc(N=Nc2ccc(N(C)C)cc2)c1,inactive
4,O=S(=O)(O)C(F)(F)C(F)(F)C(F)(F)C(F)(F)C(F)(F)C(F)(F)C(F)(F)C(F)(F)F,inactive
5,ClC(Cl)=C(c1ccc(Cl)cc1)c1ccc(Cl)cc1,inactive
6,CCCC(=O)Cl,inactive
7,C=CCOCC1CO1 (stereo not given),inactive
8,Cn1c(N)nc2c3cccnc3ccc21,inactive
9,C=CCc1ccc2c(c1)OCO2,inactive
10,COP(N)(=O)SC (stereo not given),inactive
11,CCOP(OCC)OCC,inactive
12,Oc1ccc(C(c2ccc(O)cc2)(C(F)(F)F)C(F)(F)F)cc1,inactive
13,CCCCOC(=O)c1ccccc1C(=O)OCc1ccccc1,inactive
14,COP(=S)(OC)Oc1ccc([N+](=O)[O-])cc1,inactive
15,O=Cc1ccccc1,inactive
16,CC(O)CN(CC(C)O)CC(C)O (stereo not given),inactive
17,Nc1c(Oc2ccccc2)cc(O)c2c1C(=O)c1ccccc1C2=O,inactive
18,O=c1ccc(=O)[nH][nH]1,inactive
19,BrC(Br)Br,inactive
20,ClCCOCCCl,inactive

row,Compound,Potency
1,CCC(C)(C)c1ccc(O)c(C(C)(C)CC)c1,inactive
2,O=[N+]([O-])c1ccccc1,inactive
3,C[N+](C)(C)C,inactive
4,Nc1ccc(Cc2ccc(N)cc2)cc1,inactive
5,COP(=O)(OC)OC=C(Cl)Cl,inactive
6,O=C/C=C/c1ccco1,inactive
7,CCCCCCCCCC(CC)c1ccc(S(=O)(=O)O)cc1 (stereo not given),inactive
8,OC(c1ccc(Cl)cc1)(c1cncnc1)c1ccccc1Cl (stereo not given),inactive
9,Cc1cc(Cl)ccc1N=CN(C)C,inactive
10,CCCCC#N,inactive
11,O=c1[nH]c(=O)n(Cl)c(=O)n1Cl,inactive
12,CCN(CC)N=O,inactive
13,C=CC#N,inactive
14,CCCCOP(=O)(CCCC)OCCCC,inactive
15,Cc1ccc(CCl)cc1,inactive
16,CCCCCCCCCCCCCl,inactive
17,Cc1ccc([N+](=O)[O-])cc1C,inactive
18,Clc1cnc(Oc2ccc(Oc3ncc(Cl)cc3Cl)cc2)c(Cl)c1,inactive
19,COC(=O)C(Cl)C(=O)OC,inactive
20,Cc1cccc(N)c1N,inactive
